# PubChem BioAssay
# Assay: modulators of S6 phosphorylation in cells, primary screen, cell-based, A549, cytoblot, luminescence, serum-stimulated (AID 1158);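 also: serum-stimulated A549 lung adenocarcinoma cells; signal is phosphorylated S6 detected by cytoblot immunostaining with HRP secondary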
# Conditions: A549 phospho-S6 cytoblot, 5 h, higher = more signal
row,Compound,z-score
1,CN(C)CCCC[C@@H]1NC(=O)[C@@H]2C[C@H](C(=O)NCCCCCN)[C@H](c3ccc(O)cc3)N2C1=O,-0.431
2,CC(=O)n1cc(C(O)C2C=CC3C(=O)N(c4ccccc4)C(=O)C3N2Nc2ccc(C#N)cc2)c2ccccc21 (stereo unspecified),-0.784
3,COc1cc(NN2C(C(O)c3ccccc3)C=CC3C(=O)N(c4ccccc4)C(=O)C32)cc(OC)c1OC (stereo unspecified),0.838
4,C/C=C/[C@H](CCn1cc([C@H](O)c2ccccc2)nn1)[Si](C)(C)c1ccc(OC)cc1,0.293
5,C=C(C(=O)CC[C@@H](OC(=O)c1cccnc1)c1ccc(CO)o1)C(C)C,-0.211
6,C=CCC(OC(C)=O)[C@@H]1[C@@H](N(Cc2cc3ccccc3o2)C(=O)c2cccc3ccccc23)c2cc(OCCCO)ccc2N1C(=O)Cc1ccc2ccccc2c1 (stereo partly specified),0.778
7,Cc1ccccc1/C=C/C=O,-0.265
8,[N-]=[N+]=NCc1ccccc1C[C@]1(C(=O)NCc2ccccc2)COC(c2ccc(OCCCO)cc2)=N1,-0.153
9,COCCOC(=O)N1C(=O)[C@@]2(c3cc(C#CC4=CCCCC4)ccc31)[C@H](C(=O)N1CCN(c3ncccn3)CC1)[C@H]1C(=O)O[C@H](c3ccccc3)[C@H](c3ccccc3)N1[C@@H]2c1ccc(OCCO)cc1,0.212
10,COC(=O)C(CC#Cc1ccc2c(c1)[C@]1(C(=O)N2)[C@H](C(=O)N2CCCCCCC2)[C@H]2C(=O)O[C@H](c3ccccc3)[C@H](c3ccccc3)N2[C@@H]1c1ccccc1OCCO)C(=O)OC,-0.0756
11,NC(=O)[C@]1(Cc2ccccc2)N=C(c2ccc(OCCCO)cc2)O[C@@H]1c1ccccc1,-0.0349
